NALP1 yeast inh: blocks the NALP1 inflammasome reconstituted in yeast; S. cerevisiae NALP1/ASC/caspase-1 growth, X-gal OD620, 72 h; actives 0.61% (n = 280,000); inhibition, % at 10 µM; in the data active means inhibition mostly above about 24%, no sharp cut-off; inactive means mostly below about 32%
NALP3 yeast inh: inhibitors of NALP3 inflammasome in yeast; Yeast reconstituted NLRP3/ASC/caspase-1, beta-gal luminescence, 24 h; inhibition, % at 10 µM; actives 0.39% (n = 330,000); AID 2825;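 active means inhibition of 50% or more; inactive means inhibition below 50%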;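 further: plate controls were induced DMSO wells for no effect and uninduced yeast grown without galactose for full effect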
CHT inh: inhibits the human high affinity choline transporter; Q9GZV3; CHT-expressing cells, membrane potential dye, choline response; active compounds read low; B-score at 10 µM; actives 0.86% (n = 310,000); AID 488975;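 active means B-score over 3 SD under the library average, and starting fluorescence ratio not unusually high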;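 further: choline stimulus applied at its EC90 after an EC20 pre-addition; B-score computed on integrated fluorescence ratio after choline addition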
Target sequence (Q9GZV3 whole entry, looked up): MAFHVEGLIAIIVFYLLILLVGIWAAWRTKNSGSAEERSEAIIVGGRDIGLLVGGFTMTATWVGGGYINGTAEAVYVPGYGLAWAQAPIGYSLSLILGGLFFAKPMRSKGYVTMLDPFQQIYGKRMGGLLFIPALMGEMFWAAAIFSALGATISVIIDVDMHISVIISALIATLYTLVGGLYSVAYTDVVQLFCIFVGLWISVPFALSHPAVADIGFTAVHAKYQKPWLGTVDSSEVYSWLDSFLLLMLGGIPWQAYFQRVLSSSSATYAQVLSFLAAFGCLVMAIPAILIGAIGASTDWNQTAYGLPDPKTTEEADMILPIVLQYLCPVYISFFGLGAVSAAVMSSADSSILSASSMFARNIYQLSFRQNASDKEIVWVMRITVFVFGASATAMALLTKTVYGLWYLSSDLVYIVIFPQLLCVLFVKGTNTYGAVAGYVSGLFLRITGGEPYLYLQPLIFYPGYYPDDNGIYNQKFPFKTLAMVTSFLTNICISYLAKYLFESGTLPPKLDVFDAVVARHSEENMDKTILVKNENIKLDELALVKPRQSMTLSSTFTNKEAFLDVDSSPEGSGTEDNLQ
CHT PAM: allosteric activators of human choline transporter CHT | Q9GZV3 | CHT-expressing cells, membrane potential dye, choline EC20; active compounds read high; LV-AA mutant CHT in HEK293 cells | B-score at 10 µM | actives 0.49% (n = 310,000) | AID 488977;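 active means initial fluorescence not abnormally high and integrated response B-score, plate-corrected, over 3 SD above library mean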
Mot1-301 SUMO: SUMOylation pathway inhibition by Mot1-301 growth rescue. S. cerevisiae Mot1-301 growth rescue, ATP luminescence, 38.5C; percent above DMSO median, 100 means doubled. growth rescue, % at 18.8 µM. actives 1% (n = 320,000). AID 2716;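 active means every valid replicate shows activation above 250% relative to neutral control wells; inactive means the rest, any valid replicate at or below 250%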;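 further: OY570 slx delta 5 strain wells were the positive control but not used for scaling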
Bfl-1 A1 inh: inhibitors of the anti-apoptotic protein A1, read as caspase activation | MEF A1-2A-BIM cells, Caspase-Glo 3/7 luminescence, 3 h; percent of clofoctol response, vehicle zero | caspase activation, % (test concentration not listed) | actives 0.066% (n = 330,000) | AID 2462;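 active means over half of replicate activation scores above 10%, or exactly half above 10 with the replicate mean above 10; inconclusive means replicate mean below 10 yet half the replicates above 10; inactive means over half of replicates below 10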
Starred values were filed as active, the others as inactive. Sampled rows, rich in hits. Any-hit rate of the full collection: about 3%.

For CCCC1(c2ccccc2)NC(=O)N(CC(=O)c2[nH]c(C)c(C(=O)OCC)c2C)C1=O (centres undefined) the results were NALP1 yeast inh 20.2, NALP3 yeast inh 25.0, CHT inh -9.81*, CHT PAM inactive, Mot1-301 SUMO -0.8 and Bfl-1 A1 inh 0.0.
O=C(COC(=O)c1cccc(Br)c1)NCC1CCCO1 (centres undefined) was read as NALP3 yeast inh 10.1, Mot1-301 SUMO -13.9 and Bfl-1 A1 inh -1.1.
`O=C(NNc1ccc(-c2csnn2)cc1)c1cc(Cl)cc(Cl)c1` gave NALP3 yeast inh 33.0, CHT inh inactive, CHT PAM inactive, Mot1-301 SUMO 283.2* and Bfl-1 A1 inh 0.5.
Screening CC(C)n1cc(CNC(=O)C2CCC(=O)N(Cc3ccccc3F)C2)cn1 (centres undefined) returned NALP1 yeast inh -7.8, NALP3 yeast inh 7.9, CHT inh inactive, CHT PAM inactive, Mot1-301 SUMO 323.7* and Bfl-1 A1 inh -1.2.
Cc1ccc(C(=O)Nc2nnc(S(=O)(=O)N3CCC(C)CC3)s2)cc1 was read as NALP1 yeast inh 18.0, NALP3 yeast inh 3.4, CHT inh inactive, CHT PAM inactive, Mot1-301 SUMO -4.8 and Bfl-1 A1 inh -0.5.
Screening NC(=O)CN1C(=O)NC2(CCCc3ccccc32)C1=O (centres undefined) returned NALP1 yeast inh 44.9*, NALP3 yeast inh 14.7, CHT inh inactive, CHT PAM inactive, Mot1-301 SUMO -2.2 and Bfl-1 A1 inh 0.3.
`Cc1cc(C)n(/N=C/c2c[nH]c3ccccc23)c(=O)c1C#N` gave NALP1 yeast inh 6.3, NALP3 yeast inh -9.4, CHT inh inactive, CHT PAM inactive, Mot1-301 SUMO 295.6* and Bfl-1 A1 inh 0.4.
C=C(C)CNC(=S)N/N=C/c1ccc([N+](=O)[O-])cc1 was read as NALP1 yeast inh 32.2*, NALP3 yeast inh 20.7, CHT inh inactive, CHT PAM inactive, Mot1-301 SUMO 7.5 and Bfl-1 A1 inh 1.6.
Screening Cc1ccnc(SCC(=O)c2ccc(Br)cc2)c1C#N returned NALP1 yeast inh 31.2, NALP3 yeast inh 31.2, CHT inh inactive, CHT PAM inactive, Mot1-301 SUMO 79.6 and Bfl-1 A1 inh 0.1.
`CC1CCN(C(C(=O)Nc2ccc(C(C)C)cc2)c2ccc3c(c2)OCO3)CC1` (centres undefined) gave NALP1 yeast inh 37.8*, NALP3 yeast inh 1.4, CHT inh inactive, CHT PAM inactive, Mot1-301 SUMO -13.3 and Bfl-1 A1 inh -0.1.
COc1ccc(N/C=C(\C=C\C#N)S(=O)(=O)c2ccccc2)cc1 was read as NALP1 yeast inh 4.8, NALP3 yeast inh 17.5, CHT inh inactive, CHT PAM inactive, Mot1-301 SUMO 1.3 and Bfl-1 A1 inh -0.2.
Screening Cc1[nH]c2ccccc2c1CCN(Cc1cccnc1)C(=S)Nc1ccc(F)cc1 returned NALP1 yeast inh -7.6, NALP3 yeast inh 4.3, CHT inh inactive, CHT PAM inactive, Mot1-301 SUMO 5.9 and Bfl-1 A1 inh -0.5.
`Cc1ccccc1Nc1nnc(SCc2cc(=O)n3ccsc3n2)s1` gave NALP1 yeast inh 26.7*, NALP3 yeast inh -0.9, CHT inh inactive, CHT PAM inactive, Mot1-301 SUMO 3.9 and Bfl-1 A1 inh 0.1.
For COc1cc(/C=N\NC(=O)c2cccnc2)ccc1OC(=O)c1ccccc1Cl the results were NALP1 yeast inh 8.7, NALP3 yeast inh 8.0, CHT inh inactive, CHT PAM inactive, Mot1-301 SUMO 4.0 and Bfl-1 A1 inh -0.5.
For O=S(=O)(c1ccc(-c2nc3ccccc3s2)cc1)N1CCCC1 the results were NALP1 yeast inh 13.1, NALP3 yeast inh 0.2, CHT inh inactive, CHT PAM inactive, Mot1-301 SUMO 13.2 and Bfl-1 A1 inh -5.9.
COc1ccc(C(=O)NCN2CCN(c3ccccc3)CC2)cc1OC was read as NALP3 yeast inh 14.8, Mot1-301 SUMO -4.8 and Bfl-1 A1 inh -0.3.
For CCCCCCc1c(C)c2ccc(OCC(=O)N[C@@H](Cc3ccccc3)C(=O)O)cc2oc1=O the results were NALP1 yeast inh 5.3, NALP3 yeast inh 9.3, CHT inh inactive, CHT PAM inactive, Mot1-301 SUMO 522.5* and Bfl-1 A1 inh -0.4.
O=C(COC(=O)c1ccc(S(=O)(=O)N2CCOCC2)cc1)Nc1ccccc1OC(F)F was read as NALP3 yeast inh 16.2, Mot1-301 SUMO 3.2 and Bfl-1 A1 inh 0.9.
`O=[N+]([O-])c1ccc(N=Nc2ccc(O)cc2O)cc1` gave NALP1 yeast inh -10.2, NALP3 yeast inh 29.2, CHT inh -9.85*, CHT PAM inactive, Mot1-301 SUMO -13.3 and Bfl-1 A1 inh -9.5.
Screening COCCNC(=O)NC(=O)CN1C(=O)NC(Cc2c[nH]c3ccccc23)C1=O (centres undefined) returned NALP1 yeast inh -14.6, NALP3 yeast inh 0.1, CHT inh inactive, CHT PAM inactive, Mot1-301 SUMO 2.1 and Bfl-1 A1 inh -0.2.
`Cc1cc(C(=O)N/N=C/c2ccncc2)c(C)o1` gave NALP1 yeast inh -47.3, NALP3 yeast inh 16.2, CHT inh inactive, CHT PAM inactive, Mot1-301 SUMO -0.3 and Bfl-1 A1 inh -2.6.
For CC(Cc1ccccc1)NC(=O)c1cc([N+](=O)[O-])ccc1Cl (centres undefined) the results were NALP1 yeast inh 35.9*, NALP3 yeast inh 16.9, CHT inh inactive, CHT PAM inactive, Mot1-301 SUMO 8.3 and Bfl-1 A1 inh -0.2.
Screening O=C(O)c1cccc(C(=O)O)c1 returned NALP1 yeast inh 12.2, NALP3 yeast inh 7.0, CHT inh inactive, CHT PAM inactive, Mot1-301 SUMO 384.2* and Bfl-1 A1 inh 0.3.
COc1cccc(NC(=O)Nc2nc(SC)ns2)c1 was read as NALP1 yeast inh 3.2, NALP3 yeast inh 9.5, CHT inh inactive, CHT PAM inactive, Mot1-301 SUMO -6.2 and Bfl-1 A1 inh -6.7.
CC(C)(C)c1ccc(C(=O)N2CCC(C(=O)NC3CCCCCC3)CC2)cc1 was read as NALP1 yeast inh 3.0, NALP3 yeast inh 23.1, CHT inh -5.11*, CHT PAM inactive, Mot1-301 SUMO -7.2 and Bfl-1 A1 inh 0.3.
For CSc1ccc(CN2CCC(CO)(Cc3ccc(Cl)cc3)CC2)cc1 the results were NALP1 yeast inh 28.3*, NALP3 yeast inh 31.4, CHT inh inactive, CHT PAM inactive, Mot1-301 SUMO 3.4 and Bfl-1 A1 inh -0.3.
CN1C/C(=C/c2cccnc2)C(=O)/C(=C/c2cccnc2)C1 was read as CHT inh inactive, CHT PAM inactive, Mot1-301 SUMO -25.9 and Bfl-1 A1 inh -0.2.
For O=C(NCc1ccco1)c1ccccc1SCC(=O)N1CCCC1 the results were NALP3 yeast inh 21.7, Mot1-301 SUMO 4.0 and Bfl-1 A1 inh -1.1.
For CCOC(=O)c1nc(N2CCN(C(=O)OCC)CC2)c2c3c(sc2n1)CCCC3 the results were NALP1 yeast inh -20.3, NALP3 yeast inh 13.1, CHT inh -5.9*, CHT PAM inactive, Mot1-301 SUMO 5.2 and Bfl-1 A1 inh 0.1.

Compound activity: PubChem BioAssay, several laboratories
